Only a selection was taken, and hits are over-represented in it overall.
KDM5B inh = blocks human KDM5B histone demethylase activity; Potency, µM (doses to about 57.7 µM), most hits filed as inhibitors; KDM5B demethylase, FDH-coupled NADH fluorescence (FDH is formaldehyde dehydrogenase); actives 2.6% (n = 220,000); Q9UGL1; AID 1347165; active means well fitted inhibition curve with a large enough effect; further: 0% is about no effect; nearly all actives have a fitted effect of over 70% in size
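qHTS format, multiple compound concentrations. Buffer 50 mM HEPES pH 7.5/0.01% Tween-20; 200 nM KDM5BΔAP final; 10 min compound preincubation; substrate-mix levels 12.5 µM peptide, 25 µM α-KG, 0.25 mM NAD⁺; 30 min RT; ΔRFU.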
Active calls of the source: *; i = inactive; + = active, no number. Potency means the concentration at half of the fitted maximal effect.

SMILES	KDM5B inh
CCCCNC(=S)Nc1ccc(C)c(Cl)c1	i
C=CCNC(=O)N[C@H]1CO[C@H]2[C@@H]1OC[C@@H]2Nc1nccc(-c2ccccc2OC)n1	28µM*
COCCn1ccc2nc3ncnn3c(-c3ccccc3)c2c1=O	i
CC(C)(C)c1ccc(/C=C/C(=O)N[C@@H]2C[C@H]3CC[C@@H]2C3)cc1	i
CCOCCCNc1nc(-c2ccc3[nH]c(=O)oc3c2)cs1	i
Nc1nc(CN2CCN(C(=O)c3ccccc3Cl)CC2)nc2ccccc12	i
Cc1ccccc1C(=O)NCc1nnc2cc(-c3nc(C4CC4)no3)ccn12	28µM*
Clc1ccc(COc2ccc(CNCC3CCNCC3)cc2)cc1	i
Cn1c2ccccc2c2nnc(SCc3c(F)cccc3Cl)nc21	i
CCOC(=O)C1(C)C=C(Nc2ccc(CC)cc2)C(=O)N1c1ccc(CC)cc1 (centres undefined)	i
CC(C)n1nnc2cc(C(=O)N(C)CC(=O)Nc3cccc(C#N)c3)ccc21	i
COc1ccc(S(=O)(=O)Oc2ccc3cc(-c4ccc(OC)c(OC)c4)c(=O)oc3c2)cc1	i
O=C(CCNc1c(-c2cccc(F)c2)nc2cnccn12)NCc1ccc(Cl)cc1	28µM*
CC1(COc2ccccc2)COc2ccc(C(=O)NCc3cccc(F)c3)cc2N1 (centres undefined)	32µM*
Cc1ccccc1-c1cc(O)c2c(c1)CN(Cc1nccn1C)CCO2	i
CCCCN1CCOc2ccc(C(=O)NCc3ccccc3F)cc2C1	i
CC(C)(C)N=Cc1cc(Br)ccc1O	i
CCOc1ccc2oc(=O)cc(CN3CCN(CC(=O)Nc4ccc5c(c4)OCCO5)CC3)c2c1	i
COc1ccc(-c2nnc(C[C@@H]3C[C@@H](C(C)C)[C@H](CN4CCN(C)CC4)C=C3C)o2)cc1	i
O=C(Nc1cccc(Cl)c1)c1nn(Cc2ccccc2)c(=O)c2ccccc12	i
CC1(C)CC(NCCNC2CC(C)(C)NC(C)(C)C2)CC(C)(C)N1	i
CCn1cc(S(=O)(=O)NCC2Cn3cccc3CN2Cc2ccccc2)cn1 (centres undefined)	28µM*
CN(C)CCC(=O)N1Cc2ccccc2CC2(CCCN(CC3CCOCC3)C2)C1 (centres undefined)	i
O=C(Nc1ccc2c(c1)OCCO2)c1cc2c(s1)-c1ccc(Cl)cc1S(=O)(=O)C2	i
CCc1ccc(OCc2nnc(SCc3cccc(C(F)(F)F)c3)n2CC(C)C)cc1	i
SMILES	KDM5B inh
CC(C)(C)CC(=O)N1CCC(N2C(=O)CCC2C(=O)NCc2ccccc2)CC1 (centres undefined)	i
Cc1ccc2nc(SCC(=O)Nc3ccccc3C(=O)Nc3ccccc3)[nH]c2c1	i
COC(=O)C1CCN(C(=O)CC[C@H]2CNC(=O)[C@@H]3[C@@H](CCN3C(C)C)N2C)CC1	i
CCCNC(=O)NCC1c2cc(OC)c(OC)cc2CCN1C(=O)NCC (centres undefined)	i
COc1ccccc1CC(=O)N1CCCc2ncc(C(=O)Nc3cccnc3)cc21	i
O=C(Nc1nn(Cc2ccccc2)c2cccc(N3CCOCC3)c12)c1cnccn1	i
CCCOc1ccc(-c2nc3ccccc3c(C(=O)O)c2C)cc1	i
Cn1cc(S(=O)(=O)N2CCCCC2)cc1C(=O)N1CCN(c2ccccc2F)CC1	i
CCCNC(=O)N1CCC(Cc2nc(-c3ccccc3)n[nH]2)C1 (centres undefined)	i
O=C(NCc1ccc(Cl)cc1)C(=O)Nc1cccc2[nH]ccc12	i
COCCC1(NS(C)(=O)=O)CCN(C(=O)C2(c3ccc(OC)cc3)CC2)CC1	i
COc1ccccc1Oc1coc2cc(OCc3ccccc3Cl)ccc2c1=O	i
O=C(NCc1nnc2n1C(C(=O)O)CC2)c1cccc(Cl)c1 (centres undefined)	i
COCCNC(=O)[C@@H]1Cc2cn(Cc3cccnc3)c3cccc(c23)[C@H](CC(C)C)N1	i
CCOCCOC(=O)COc1ccc2c(=O)c(-c3ccccc3Cl)coc2c1	i
Cc1cc2cc(NC(=O)c3nccnc3N)ccc2[nH]1	i
Cc1ccccc1N1CCN(C(=O)c2noc(-c3ccc[nH]c3=O)n2)CC1	28µM*
CCNc1c(NC(=O)c2cc(OC)c(OC)c(OC)c2)c(=O)oc2ccccc12	i
Cc1c(-c2ccccc2F)[nH]c2ccc(CNS(=O)(=O)C3CC3)cc12	28µM*
CCOC(=O)C1=C(C)N=C2SC=C(CC(=O)N3CCOCC3)N2C1c1cccc(OC)c1OC (centres undefined)	i
CC(=O)N1CCC(C(=O)N2CCCn3cc(-c4ccccc4)nc32)CC1	i
CC(=O)Nc1ccc(C(=O)NC2CCN(c3cc(-c4cccs4)[nH]n3)C2)cc1 (centres undefined)	18µM*
C#CCNC(=O)c1nc(-c2ccc([S+](C)(=O)[O-])cc2)c2cnccn12	+
CCC[C@@H]1CN(C(=O)c2ccc(-c3ccc(C)o3)cc2)C[C@H]1NC(C)=O	28µM*
Cc1noc(C)c1-c1cc2c(c(-c3cccc(CO)c3)c1)C(=O)N(C)C2	i
SMILES	KDM5B inh
O=C(NC(Cc1ccccc1)C(=O)N1CCN(c2ncccn2)CC1)c1ccccc1 (centres undefined)	i
O[C@H]1CCCC[C@@H]1NC1CCN(c2nc3ccc(Cl)cc3s2)CC1	i
Cc1cc2oc(=O)cc(CN(C)C(C)C3CC3)c2cc1C(C)C (centres undefined)	i
COc1ccc(-c2[nH]ncc2CN2CCCCCNC(=O)CC2c2ccccc2)cc1 (centres undefined)	i
CCOC(=O)c1cccc(NC(=O)CS(=O)(=O)Cc2nc(-c3ccccc3C)oc2C)c1	i
Cc1ccc(F)c(NC(=O)[C@@H]2COCC(=O)N2Cc2ccc(F)cc2)c1	40µM*
Cc1ccc(NC(=O)N2CCc3c(c4cc(F)ccc4n3C)C2)cc1	14µM*
CCN(CC(=O)Nc1ccccc1C(F)(F)F)C(=O)c1cc(=O)c2cc(C)ccc2o1	i
O=C1COc2ccc(-c3ccccc3)nc2CN1Cc1ccccc1	i
Cc1noc(-c2ccn3c(CNC(=O)c4cccnc4)nnc3c2)n1	i
O=C(NCc1ccc2c(c1)OCO2)c1cc2cc(Cl)ccc2[nH]1	i
CCNC(=O)O[C@@H]1CO[C@H]2[C@@H]1OC[C@@H]2Nc1nccc(-c2cccs2)n1	28µM*
Fc1ccc(CNCc2cccc(Oc3ccccc3)c2)cc1	i
CCOc1ccc2c(c1)O/C(=C\c1ccccc1OS(C)(=O)=O)C2=O	i
O=C(NC12CC3CC(CC(C3)C1)C2)C1CCCCC1	i
COc1cccc(-c2cc3c(=O)n(CCNC(=O)Cc4c[nH]c5ccccc45)ccn3n2)c1	i
O=C(NC[C@H]1O[C@@H](CO)[C@@H](O)[C@H]1N1CCN(c2ccccn2)CC1)c1ccccc1	i
CCOc1cc2c(cc1NC(=O)CCC(=O)c1ccccc1)OC(C)C2 (centres undefined)	i
Cc1ccc(C2=NS(=O)(=O)N(C)C(C(=O)Nc3cccc(O)c3)=C2)cc1	i
Cn1c2c(c3ccccc31)CN(C(=O)Nc1ccccc1F)CC2	22µM*
O=C1[C@@H]2C[C@@H](CN2Cc2nccs2)Oc2ccccc2N1Cc1ccc(OC(F)(F)F)cc1	28µM*
COCCC1(C(=O)O)CCCN(CC(=O)NCCc2ccccc2)C1 (centres undefined)	i
Cc1ccccc1CC(=O)NCC(C)C	i
Cc1cc(C(=O)NCC(=O)NC(C)C)c2ccccc2n1	i
